These sequences were tested against TMEM130 (assay: pooled miR-30 sensor sort-seq; sequence = guide strand). Conditions: shRNA.
With TTGCCAGTAAGCACCAGCGGGG the sensor-assay potency score (higher = more potent) was -1.3.
TAGAGAAACAAGGCGGTCTTGA was tested, and the sensor-assay potency score (higher = more potent) was 0.529.
In the case of TTTATTTAGCAACAATGGCAGT, the sensor-assay potency score (higher = more potent) is reported as -0.968.
With TAGTTATGGATTTTTAACCCTT the sensor-assay potency score (higher = more potent) was -0.844.
TTGCTGAGTGGCATTCCGCAGG gave a sensor-assay potency score (higher = more potent) of -0.984.
Sequence TTGTCCTTGGCCACCAGGCTGG has a sensor-assay potency score (higher = more potent) of -1.04.
With TTCAAGGTCACGGTCATCTTTT the sensor-assay potency score (higher = more potent) was -0.705.
TATTGTCTCAGCCACAGCCCAG was tested, and the sensor-assay potency score (higher = more potent) was -1.4.
Sequence TTGGAAGGTCTGAATTAGGGTG has a sensor-assay potency score (higher = more potent) of 0.0908.

These sequences were tested against TMEM140 in the same assay as above. Conditions: shRNA.
TATAGAAGCCGATTCTCAGGTT gave a sensor-assay potency score (higher = more potent) of 0.501.
TGCTCATGAACAGCAGCTGGTC showed a sensor-assay potency score (higher = more potent) of -1.48.
In the case of TATGATGCTCATGAACAGCAGC, the sensor-assay potency score (higher = more potent) is reported as -0.769.
Sequence TTATAGAAGCCGATTCTCAGGT has a sensor-assay potency score (higher = more potent) of 0.174.
With AAGAGCGTAAAACATCAGGCAG the sensor-assay potency score (higher = more potent) was -0.966.
TAGAAGCCGATTCTCAGGTTGG gave a sensor-assay potency score (higher = more potent) of -0.232.
Sequence ATCACGAGGACTATGATGCTCA has a sensor-assay potency score (higher = more potent) of -0.61.
Sequence TCTCTCATCACTGTTGCACTGG has a sensor-assay potency score (higher = more potent) of 0.0267.
With ATGAACAGCAGCTGGTCGCGCC the sensor-assay potency score (higher = more potent) was -1.18.
TGACACTGTAGGGTGCTGGTGT showed a sensor-assay potency score (higher = more potent) of 0.184.
TGTACTAAGAAGTCACAGGTGC gave a sensor-assay potency score (higher = more potent) of 0.194.
In the case of ATGCTCATGAACAGCAGCTGGT, the sensor-assay potency score (higher = more potent) is reported as -1.09.

Reference: the OligoGym collection
